Six compounds from PubChem BioAssay (NCI) can be followed below.

Several values for one entry are separate records, joined by “and”; a condition that tells them apart may be missing. Identical values can stand only once. This is part of a sample that, as a whole, favours compounds with a hit. Of some 83,000 tested, about 20% had one in any assay.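 Single-dose data. Exposure time 48 hours. Values below 10 considered active.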 Activity calls are given as the source filed them.

Among the test systems are SR leukemia; RPMI-8226 leukemia; OVCAR-8 ovarian; OVCAR-5 ovarian; OVCAR-4 ovarian; SK-OV-3 ovarian; IGROV1 ovarian; OVCAR-3 ovarian; HS 578T breast; NCI/ADR-RES ovarian; T-47D breast; BT-549 breast; MDA-MB-435 melanoma; SW-620 colon; MCF7 breast; HCT-116 colon; HCC-2998 colon; KM12 colon.
What all share (assay): NCI-60 one-dose screen, 48 h (100 = growth as untreated, 0 = no growth, -100 = all killed)
Holding throughout (conditions): 10 µM unless noted

In the case of `O=C(c1ccncc1)c1c(Cc2ccccc2)ccc2ccccc12`, the growth with SR leukemia is 107% (inactive); in the assay with RPMI-8226 leukemia it was 85.1% (inactive); in the assay on OVCAR-8 ovarian, 82.5% (inactive); in the assay on OVCAR-5 ovarian it was 87.5% (inactive); in the assay with OVCAR-4 ovarian, 82.7% (inactive); with SK-OV-3 ovarian, 120% (inactive). Further, the growth in the assay with IGROV1 ovarian was 18% (inactive); in the assay on OVCAR-3 ovarian, 98% (inactive); with HS 578T breast, 95.3% (inactive); with NCI/ADR-RES ovarian, 88.2% (inactive); in the assay with T-47D breast, 113% (inactive); in the assay on BT-549 breast it was -7.98% (active). For the same compound, the growth is 83.2% (inactive) in the assay with MDA-MB-435 melanoma; 90.4% (inactive) in the assay with SW-620 colon; 101% (inactive) in the assay with MCF7 breast; 82% (inactive) in the assay on HCT-116 colon; 37.3% (inactive) in the assay on HCC-2998 colon; 102% (inactive) in the assay with KM12 colon.
Consider `Clc1ccc2sc(-c3ccccc3)nc2c1`, for which the growth in the assay with SR leukemia was 83.1% (inactive); in the assay with RPMI-8226 leukemia, 97% (inactive); in the assay with OVCAR-8 ovarian it was 87.9% (inactive); with OVCAR-5 ovarian it was 120% (inactive); in the assay with OVCAR-4 ovarian, 81.5% (inactive); in the assay on SK-OV-3 ovarian it was 83.6% (inactive). The growth in the assay with IGROV1 ovarian was 101% (inactive); with OVCAR-3 ovarian it was 98.6% (inactive); with HS 578T breast, 68.7% (inactive); in the assay with NCI/ADR-RES ovarian it was 100% (inactive); in the assay with T-47D breast, 56.8% (inactive); in the assay on BT-549 breast, 109% (inactive). The growth was 95.4% (inactive) in the assay with MDA-MB-435 melanoma; 72.2% (inactive) in the assay with SW-620 colon; 94.9% (inactive) in the assay with HCT-116 colon; 103% (inactive) in the assay on HCC-2998 colon; 104% (inactive) in the assay on KM12 colon.
As to `Cc1cccc(Cl)c1N`, the growth in the assay on SR leukemia is 98.9% (inactive); with RPMI-8226 leukemia, 120% (inactive); in the assay with OVCAR-8 ovarian it was 96.1% (inactive); with OVCAR-5 ovarian, 110% (inactive); in the assay with OVCAR-4 ovarian, 117% (inactive); in the assay with SK-OV-3 ovarian, 113% (inactive). Moreover, the growth was 153% (inactive) in the assay with IGROV1 ovarian; 117% (inactive) with OVCAR-3 ovarian; 87.6% (inactive) in the assay on HS 578T breast; 101% (inactive) in the assay on NCI/ADR-RES ovarian; 110% (inactive) with T-47D breast; 111% (inactive) in the assay with BT-549 breast. In addition, the growth with MDA-MB-435 melanoma was 95.7% (inactive); in the assay on SW-620 colon it was 96.9% (inactive); in the assay with MCF7 breast it was 99% (inactive); in the assay with HCT-116 colon, 113% (inactive); in the assay with HCC-2998 colon, 102% (inactive); in the assay with KM12 colon, 110% (inactive).
For `NNc1ncnc2cccc(Cl)c12`, the growth in the assay with SR leukemia was 108% (inactive); in the assay with RPMI-8226 leukemia, 94.9% (inactive); with OVCAR-8 ovarian it was 95.2% (inactive); in the assay with OVCAR-5 ovarian it was 97.5% (inactive); with OVCAR-4 ovarian, 114% (inactive); in the assay on SK-OV-3 ovarian it was 94.4% (inactive). In addition, the growth in the assay with IGROV1 ovarian was 102% (inactive); in the assay with OVCAR-3 ovarian, 119% (inactive); in the assay on HS 578T breast, 98.4% (inactive); in the assay with NCI/ADR-RES ovarian, 102% (inactive); in the assay on T-47D breast, 90.6% (inactive); with BT-549 breast, 112% (inactive). Besides, the growth in the assay with MDA-MB-435 melanoma is 115% (inactive); in the assay on SW-620 colon, 104% (inactive); with MCF7 breast it was 96.6% (inactive); with HCT-116 colon, 98.1% (inactive); in the assay with HCC-2998 colon it was 104% (inactive); with KM12 colon, 106% (inactive).
Turning to `O=C(O)C1CSCN1` (configuration not stated), the growth is 97.4% (inactive) in the assay with SR leukemia; 106% (inactive) and 105% (inactive) in the assay on RPMI-8226 leukemia; 113% (inactive) and 98.8% (inactive) in the assay on OVCAR-8 ovarian; 118% (inactive) and 88.8% (inactive) in the assay with OVCAR-5 ovarian; 112% (inactive) and 102% (inactive) in the assay on OVCAR-4 ovarian; 105% (inactive) and 94.9% (inactive) with SK-OV-3 ovarian. Further, the growth is 106% (inactive) in the assay with IGROV1 ovarian; 120% (inactive) and 107% (inactive) in the assay on OVCAR-3 ovarian; 136% (inactive) and 112% (inactive) in the assay with HS 578T breast; 108% (inactive) and 87.2% (inactive) in the assay with NCI/ADR-RES ovarian; 107% (inactive) and 97.9% (inactive) in the assay on T-47D breast; 99% (inactive) in the assay on BT-549 breast. For the same compound, the growth with MDA-MB-435 melanoma is 95.5% (inactive) and 104% (inactive); with SW-620 colon it was 115% (inactive) and 113% (inactive); in the assay with MCF7 breast it was 95.4% (inactive); in the assay with HCT-116 colon, 108% (inactive) and 94.4% (inactive); with HCC-2998 colon, 133% (inactive) and -20.6% (active); with KM12 colon, 117% (inactive) and 110% (inactive).
As to `Cc1cc(O)c(C(C)C)cc1N=O`, the growth in the assay with SR leukemia is 110% (inactive); with RPMI-8226 leukemia it was 97.2% (inactive); in the assay on OVCAR-8 ovarian, 102% (inactive) and 92.1% (inactive); in the assay on OVCAR-5 ovarian it was 101% (inactive) and 108% (inactive); in the assay on OVCAR-4 ovarian, 109% (inactive) and 111% (inactive); in the assay on SK-OV-3 ovarian, 96.4% (inactive) and 105% (inactive). Further, the growth in the assay on IGROV1 ovarian was 124% (inactive) and 112% (inactive); with OVCAR-3 ovarian, 109% (inactive) and 88.8% (inactive); with HS 578T breast it was 104% (inactive) and 114% (inactive); in the assay on NCI/ADR-RES ovarian it was 98.7% (inactive) and 106% (inactive); with T-47D breast, 82.5% (inactive) and 90.9% (inactive); with BT-549 breast it was 114% (inactive) and 95.9% (inactive). The growth was 99.5% (inactive) and 117% (inactive) with MDA-MB-435 melanoma; 123% (inactive) and 104% (inactive) in the assay with SW-620 colon; 90.8% (inactive) and 94.9% (inactive) in the assay with MCF7 breast; 94.4% (inactive) and 93.8% (inactive) with HCT-116 colon; 98.1% (inactive) and 102% (inactive) in the assay with HCC-2998 colon; 109% (inactive) and 110% (inactive) in the assay with KM12 colon.
